15 compounds from PubChem BioAssay AID504447 (The Scripps Research Institute Molecular Screening Center, 2011) can be followed below.

This experiment deals with Peroxisome proliferator-activated receptor gamma (Homo sapiens) (UniProt P37231). In words: PPARg transcriptional activation, reporter cells – cell-based, luminescence, assay provider, dose response (AID 504447).

Each structure is given as a SMILES string. Potency and affinity values are given separately. Calls of active or inactive are those of the source. A call without a number means that no potency is given here. How the calls were made is not given here.

Sequence of Peroxisome proliferator-activated receptor gamma (Homo sapiens) (P37231 whole entry, looked up): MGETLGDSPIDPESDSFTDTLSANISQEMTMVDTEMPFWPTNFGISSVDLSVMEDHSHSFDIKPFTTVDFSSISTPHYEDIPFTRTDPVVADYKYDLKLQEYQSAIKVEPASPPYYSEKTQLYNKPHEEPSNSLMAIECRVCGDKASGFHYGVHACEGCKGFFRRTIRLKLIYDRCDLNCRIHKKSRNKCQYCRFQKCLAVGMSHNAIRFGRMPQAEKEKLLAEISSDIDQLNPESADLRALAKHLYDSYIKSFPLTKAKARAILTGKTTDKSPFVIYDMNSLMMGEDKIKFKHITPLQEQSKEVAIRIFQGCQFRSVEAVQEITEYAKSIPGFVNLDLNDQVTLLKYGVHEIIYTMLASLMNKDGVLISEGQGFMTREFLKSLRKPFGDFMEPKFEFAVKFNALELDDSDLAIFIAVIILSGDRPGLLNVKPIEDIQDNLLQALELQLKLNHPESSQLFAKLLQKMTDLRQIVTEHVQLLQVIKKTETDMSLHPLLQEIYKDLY

Regarding `Cc1c(-n2cc(C(=O)c3cc(F)ccc3O)cc(C#N)c2=O)c(=O)n(-c2ccccc2)n1C`, the outcome was inactive.

`CCOc1cc(C2C(C(=O)OC)=CN(Cc3ccc(Cl)cc3)C=C2C(=O)OC)ccc1O`: the call was inactive.

Turning to `O=c1c2cn(Cc3ccc(F)cc3)c3ccccc3c-2nn1Cc1ccc(F)cc1`, the result was inactive.

On to `COc1ccc(S(=O)(=O)N2CCCCC2)cc1NC(=O)C1CSC2(C)CCC(=O)N12` (stereo not given), for which the result was inactive.

Regarding `CC(C)OC(=O)CCN1C(=O)/C(=C/c2ccccc2)SC1=S`, the result was inactive.

Regarding `O=C1C(=O)N(CCCn2ccnc2)C(c2ccc(Cl)cc2)/C1=C(\O)c1ccc2c(c1)OCCO2` (stereo not given), the call was inactive.

With `O=C(O)COc1ccccc1/C=C1\SC(=S)N(NC(=O)c2ccccc2O)C1=O`, the compound was classed as inactive.

For `COc1cc(/C=C(\NC(=O)c2ccccc2)C(=O)NC(C(=O)O)c2ccccc2)cc(OC)c1OC` (stereo not given), the call was inactive.

`O=C(O)CCN1C(=O)/C(=C/c2ccccc2Cl)SC1=S`: the outcome was inactive.

Take `COc1ccccc1NC(=O)C(=O)c1cn(CC(=O)N2CCOCC2)c2ccccc12`: the compound was called inactive.

With `Cc1ccc2cc(CN(Cc3ccccc3)Cc3nnnn3C3CCCC3)c(=O)[nH]c2c1`, the compound was classed as inactive.

With `Cc1cc(C)c2nc(N3C(=O)C(O)=C(C(=O)c4ccco4)C3c3ccc(O)cc3)sc2c1` (stereo not given), the call was inactive.

On to `O=c1c2cn(Cc3ccc(F)cc3)c3ccc(F)cc3c-2nn1Cc1ccc(F)cc1`, for which the result was inactive.

Take `O=C(Nc1c(C(=O)Nc2ccc3c(c2)OCCO3)cnn1-c1ccccc1Cl)c1ccco1`: the outcome was inactive.

For `O=C(COc1coc(CN2CCc3ccccc3C2)cc1=O)Nc1ccc(F)cc1F`, the result was inactive.
